{
  "source": "ChEMBL document CHEMBL4513216",
  "about": "“Probing the Open Global Health Chemical Diversity Library for Multistage-Active Starting Points for Next-Generation Antimalarials” (ACS Infect Dis, 2020)",
  "note": "Among all 69,000 compounds or so, about 8,600 (12%) showed an effect of 50% or more. The full list was thinned out, with strong results kept by preference.",
  "data": [
    {"system": "Plasmodium berghei", "experiment": "Screen against P. berghei liver stage (PbLuc), transformed with Luciferase, at 10uM", "format": "functional, HepG2", "details": "tested at 10 uM", "units": {"INHIBITION": "%"}, "values": [
      {"smiles": "Cc1cnn(CC2CCN(CC(O)COc3ccccc3)CC2)c1", "note": "(configuration not stated)", "INHIBITION": 14.5},
      {"smiles": "O=C(CCc1ccncc1)NCCOc1ncc(Cl)cc1Cl", "INHIBITION": 3.87},
      {"smiles": "CC(C)n1[nH]c(=O)c2c1NC(=O)CSC2c1ccc(OCC(N)=O)cc1", "note": "(configuration not stated)", "INHIBITION": 6.83},
      {"smiles": "Cn1c(C(F)(F)F)nn(CCNC(=O)Nc2ccccc2Cl)c1=O", "INHIBITION": 21},
      {"smiles": "O=C(NC1CC1)c1cc(C(F)(F)F)cc(C(F)(F)F)n1", "INHIBITION": -14.3},
      {"smiles": "CN1CCN(CC2(O)CCN(C(=O)CCc3ccccc3F)C2)CC1", "note": "(configuration not stated)", "INHIBITION": 16.705},
      {"smiles": "CCS(=O)(=O)N1CCC2(CCC(N3CCCC3)c3ccccc32)CC1", "note": "(configuration not stated)", "INHIBITION": 23.1},
      {"smiles": "O=C(c1ccco1)N1C[C@@H]2CCN(c3cccnc3)C[C@@H]2C1", "INHIBITION": 90.5},
      {"smiles": "CNc1nc(C(=O)N2CCC3(CCCN(CCOC)C3=O)C2)cs1", "note": "(configuration not stated)", "INHIBITION": 36.2},
      {"smiles": "CCSCCNc1nc(-c2ccccn2)nc2c1c(C)nn2C", "INHIBITION": 51.3},
      {"smiles": "NC(=O)CC1CCN(C(=O)NCc2cccc(-n3cccn3)c2)CC1", "INHIBITION": -0.378},
      {"smiles": "O=C(NCCNc1ncccn1)C1CC(=O)N(C2CCCC2)C1", "note": "(configuration not stated)", "INHIBITION": 21.6},
      {"smiles": "Cc1noc(C)c1CN1CCC2(COCc3cnc(N(C)C)nc32)C1", "note": "(configuration not stated)", "INHIBITION": 1.9},
      {"smiles": "COCCN(Cc1ccc(F)cc1Cl)C(=O)c1csnn1", "INHIBITION": 39.5},
      {"smiles": "COCCn1ccc(NC(=O)Nc2cccnc2)n1", "INHIBITION": 25.3},
      {"smiles": "COc1cccc(OCC2CCCN(C(=O)c3cc(C)n[nH]3)C2)c1", "note": "(configuration not stated)", "INHIBITION": 10.5},
      {"smiles": "O=C(c1ccno1)N1CCO[C@@H]2CC(COCc3ccccn3)C[C@H]21", "note": "(some centres not stated)", "INHIBITION": 8.6},
      {"smiles": "COc1ccc(CC2CN(C(=O)c3coc(C)n3)CCO2)cc1", "note": "(configuration not stated)", "INHIBITION": 9.05},
      {"smiles": "COCC(=O)Nc1ccnn1-c1ccc(Cl)cc1", "INHIBITION": 64.3},
      {"smiles": "Cc1nc2c(N3CCN(CCO)CC3)nc(N)nc2n1C", "INHIBITION": 13.1},
      {"smiles": "Cc1ccsc1CN(C)c1nc2c(cnn2C(C)(C)C)c(=O)[nH]1", "INHIBITION": 70.7},
      {"smiles": "N#Cc1cccc(S(=O)(=O)N2CCCCC2CCN2CCCC2)c1", "note": "(configuration not stated)", "INHIBITION": 51.3},
      {"smiles": "NC(=O)C1CCCN1Cc1cccc(NC(=O)c2cccs2)c1", "note": "(configuration not stated)", "INHIBITION": -8.22},
      {"smiles": "NC(=O)C1CCN(C(=O)c2cccn2Cc2cccs2)C1", "note": "(configuration not stated)", "INHIBITION": 11.6},
      {"smiles": "CC(O)CN1CCN(C(=O)c2cc(Cl)cc3cccnc23)CC1", "note": "(configuration not stated)", "INHIBITION": 2.75},
      {"smiles": "c1ncc(-c2ccc(C3CNCCO3)nc2)cn1", "note": "(configuration not stated)", "INHIBITION": 24.8},
      {"smiles": "Cc1ccc(CN2CC[C@@H](NC(=O)c3cccnc3)[C@H](O)C2)s1", "INHIBITION": -10.9},
      {"smiles": "COc1cc(CNC(C)Cn2cccn2)cc(OC)c1OC", "note": "(configuration not stated)", "INHIBITION": 36.4},
      {"smiles": "COc1cccc(CNc2cc(C)nc(-c3ccncc3)n2)c1OC", "INHIBITION": 85.2},
      {"smiles": "Cc1ncncc1C(=O)N1CCCN(Cc2nccn2C(C)C)CC1", "INHIBITION": -49.5},
      {"smiles": "Cc1ccc(NCCCNC(=O)C2CCCN(Cc3ccco3)C2)nc1", "note": "(configuration not stated)", "INHIBITION": 75.1},
      {"smiles": "Cc1cnn(CC2CN(Cc3nc(C)c4ccccc4n3)CCO2)c1", "note": "(configuration not stated)", "INHIBITION": 35.3},
      {"smiles": "O=C1CCN(Cc2cnc3c(-c4ccccc4)cnn3c2)CCN1", "INHIBITION": 29.2},
      {"smiles": "O=C(NCc1ccccc1)N1CCn2c(Cn3cccn3)cnc2C1", "INHIBITION": 39.2},
      {"smiles": "Cc1cc(Nc2ncccn2)nc(C2CCCN(CCO)C2)n1", "note": "(configuration not stated)", "INHIBITION": -3.94},
      {"smiles": "CC(=O)N1CCCN(S(=O)(=O)c2cc3ccccc3o2)CC1", "INHIBITION": 16.6},
      {"smiles": "CCc1noc(C(C)N(C)CC(=O)Nc2cccc(C)n2)n1", "note": "(configuration not stated)", "INHIBITION": -29.2},
      {"smiles": "COCCCN(C)[C@@H]1c2ccccc2C2(CCNCC2)[C@H]1O", "INHIBITION": 11.05},
      {"smiles": "CCN(CCC(F)(F)F)C(=O)Nc1cccc(N2CCOCC2)c1", "INHIBITION": 3.47},
      {"smiles": "Cc1ccc(C(=O)N2C[C@@H](NS(C)(=O)=O)[C@H](C(C)C)C2)cc1O", "INHIBITION": 18},
      {"smiles": "CCN(CC)C(=O)CN(C)C(=O)c1ccc(-c2ccsc2)nc1C", "INHIBITION": 59.5},
      {"smiles": "CCN(C)C(=O)CCN(C)Cc1cnc(C)s1", "INHIBITION": 50.4},
      {"smiles": "Cc1cc(CNC(=O)CN2CCCC(Cn3cncn3)C2)ccc1F", "note": "(configuration not stated)", "INHIBITION": 25.6},
      {"smiles": "O=C(NCCS(=O)(=O)N1CCN(c2ncccn2)CC1)c1ccccc1", "INHIBITION": -101},
      {"smiles": "CNc1cc(C)nc(N2C[C@@H](C(=O)O)[C@H](C3CC3)C2)n1", "INHIBITION": 38.6},
      {"smiles": "COC(=O)C1CCCN1C(=O)c1ccc(-n2nc(C)cc2C)cc1", "note": "(configuration not stated)", "INHIBITION": -16.8},
      {"smiles": "Cc1n[nH]c(CCC(=O)N2CCOC(Cc3ccc(F)cc3)C2)c1C", "note": "(configuration not stated)", "INHIBITION": 55.4},
      {"smiles": "COc1ccc(C(C)Nc2ncc(C(N)=O)cc2Cl)cc1F", "note": "(configuration not stated)", "INHIBITION": -138},
      {"smiles": "O=C(c1ccc(F)cc1)N1C[C@H]2CCC[C@@]2(COCc2ccncc2)C1", "INHIBITION": 16.8},
      {"smiles": "Cc1nc(CN2C(=O)CCC23CCN(Cc2cccn2C)CC3)cs1", "INHIBITION": 29.3},
      {"smiles": "Cc1ccc2c(c1)CN(C(=O)c1cccs1)C(CN(C)C)CO2", "note": "(configuration not stated)", "INHIBITION": -10.5},
      {"smiles": "O=C1CCCN1CCCC(=O)N1CCC2(CC1)[C@H](O)C[C@@H]2O", "INHIBITION": 9.56},
      {"smiles": "Cn1c(CCC(=O)N2CCC3(CCCO3)CC2)nc2cccnc21", "INHIBITION": 27.4},
      {"smiles": "CN1CCN(CC2CN(CC3CC3)Cc3nccn3C2)CC1", "note": "(configuration not stated)", "INHIBITION": 19.4},
      {"smiles": "CCCn1cc(NC(=O)c2ccncc2)ccc1=O", "INHIBITION": 50.8},
      {"smiles": "CNC(=O)CN1CCc2c(CNc3nccs3)n[nH]c2C1", "INHIBITION": -4.88},
      {"smiles": "Cc1nccn1-c1ccc(C(C)NCc2ncc[nH]2)cc1", "note": "(configuration not stated)", "INHIBITION": 50},
      {"smiles": "COc1nn(C)c2c1CCCN(C(=O)c1ccc(C)c(F)c1)C2", "INHIBITION": -8.94},
      {"smiles": "COC(=O)N1CC2=CC(C)(C)COc3ccc(OC)c(c32)C1", "INHIBITION": 63.1},
      {"smiles": "CCn1nc2c(cc1=O)CN(Cc1nc(-c3ccco3)no1)CC2", "INHIBITION": 35.9},
      {"smiles": "O=S(=O)(N1CCCC1)N1CCCCC1CCc1ccccc1", "note": "(configuration not stated)", "INHIBITION": 31.8},
      {"smiles": "COc1ccc(CN(C)[C@@H]2CN(C(=O)c3ccnn3C)C[C@H]2O)cc1", "INHIBITION": -55}
    ]}
  ]
}
